Rows were chosen to be rich in hits. Some 3.5% of all compounds tested hit in one or more screens of this group.
GPR151 ag – activators of human GPR151, primary screen, cell-based, PathHunter beta-arrestin, luminescence | G-protein coupled receptor 151 (Homo sapiens), Q8TDV0 | PathHunter beta-arrestin GPR151 cells | activation, % at 11.2 µM | hit rate 1% among 650,000 | AID 1508602, 2020; in the data active means activation above about 4.9%
Target sequence (Q8TDV0 whole entry, looked up): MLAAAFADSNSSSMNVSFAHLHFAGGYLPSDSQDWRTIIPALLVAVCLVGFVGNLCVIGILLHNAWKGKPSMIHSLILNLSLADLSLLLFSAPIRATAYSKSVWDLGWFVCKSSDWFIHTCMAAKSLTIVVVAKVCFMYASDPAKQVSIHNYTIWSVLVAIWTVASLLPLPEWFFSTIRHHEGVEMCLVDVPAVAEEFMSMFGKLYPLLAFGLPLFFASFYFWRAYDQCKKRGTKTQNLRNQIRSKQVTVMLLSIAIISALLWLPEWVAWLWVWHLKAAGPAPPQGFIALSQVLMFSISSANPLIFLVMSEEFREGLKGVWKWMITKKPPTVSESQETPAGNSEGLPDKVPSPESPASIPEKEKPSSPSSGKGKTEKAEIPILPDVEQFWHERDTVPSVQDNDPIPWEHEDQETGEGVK
TEAD-YAP inh – TEAD-YAP interaction inhibition, primary screen, TEAD-YAP interaction inhibitor project, luminescence, HEK-TIYL cells. TEAD-Gal4/YAP UAS-luciferase luminescence. inhibition, % at 9.12 µM. hit rate 1.4% among 640,000. AID 1259422, 2018; in the data active means inhibition above about 32%
FBW7 act – FBW7 E3 ligase activators, primary screen, biochemical, AlphaScreen, human; F-box/WD repeat-containing protein 7 (Homo sapiens), Q969H0; normalized activity (activation), % at 26.1 µM; AlphaScreen FBW7–phospho-cyclin E peptide binding, activator screen; hit rate 0.13% among 650,000; in the data active means normalized activity above about 1.9%;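 further: purified mutant Fbw7 with reduced substrate affinity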
MITF inh – MITF inhibitors, primary screen, biochemical, AlphaScreen, human; AlphaScreen MITF homodimerization, bead proximity signal; inhibition, % at 2.6 µM; hit rate 0.91% among 650,000; in the data active means inhibition above about 50%
MITF confirm – MITF inhibitors, retest of hits, confirmation, biochemical, AlphaScreen, triplicate | shares compounds with MITF inh | AlphaScreen MITF homodimerization, biotin/His-MITF beads | hit rate 16% among 4,700 | inhibition, % at 2.6 µM | AID 1259372, 2018;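 active means inhibition above a cutoff derived from the DMSO control wells, cut at about 28% in these data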;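 further: inhibitors lower the bead chemiluminescence by keeping MITF from dimerizing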
AS interf DR – AlphaScreen optical interference compounds, dose response, counter-screen, biochemical, HTS; shares compounds with MITF inh; AlphaScreen optical interference counterscreen, cell-free; IC50, µM; hit rate 6% among 480; call rule not given here
AS interf ctr – AlphaScreen optical interference compounds, counter-screen for MITF inhibitor project, biochemical, triplicate | shares compounds with MITF inh | LysRS AlphaScreen counterscreen, signal interference | inhibition, % at 2.6 µM | hit rate 7.6% among 4,700 | AID 1259376, 2018;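 active means inhibition above a cutoff derived from the DMSO control wells, cut at about 30% in these data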
A number is an active result; n = inactive; x = no result shown; ! = a repeat was not active.

SMILES	GPR151 ag	TEAD-YAP inh	FBW7 act	MITF inh	MITF confirm	AS interf ctr	others
COC(=O)c1ccccc1NC(=O)/C(C#N)=C/c1cc(Cl)c(OC)c(OC)c1	n	n	n	53	n	n
CCCCC[C@H](O)/C=C/[C@H]1C(=O)C[C@H](O)[C@@H]1C/C=C\CCCCC(=O)NCCCCCNC(=O)CCCC[C@@H]1SC[C@@H]2NC(=O)N[C@@H]21	n	x	x	124	123	101
Cc1nn(CC(=O)NCCc2nc3ccccc3[nH]2)c(=O)n2cccc12	n	n	n	n	x	x
CN(CC(=O)NC1CCCCCCC1)S(=O)(=O)c1cc(Br)cnc1N	n	n	n	n	x	x
FC(F)(F)c1cccc(CNc2nc(N3CCOCC3)nc3nc[nH]c23)c1	n	n	n	n	x	x
COC(=O)c1ccc(C2OCCO2)cc1	n	n	n	n	x	x
Nc1ccc(NS(=O)(=O)c2ccc(N)cc2)cc1	n	n	n	n	x	x
COc1cccc(CN2CCN(Cc3cccc(C)c3)CC2)c1OC	n	n	n	76.3	n	n
COc1cc(CN2CCN(Cc3cccc(OC)c3OC)CC2)c([N+](=O)[O-])cc1OC	n	n	n	52	n	n
COc1ccc(NC(=O)CC(NCc2ccccn2)C(=O)O)cc1 (stereo unspecified)	n	n	n	110	107	100
CS(=O)(=O)N1CCN(Cc2ccc(F)cc2)CC1	n	n	n	62	n	n
O=C(Nc1nc(CC(=O)N2CCc3ccccc3C2)cs1)C1CC1	n	n	n	59	n	n
CCC(Sc1nc2cc(C(=O)OC)ccc2c(=O)n1Cc1ccc2c(c1)OCO2)C(=O)NCc1cccnc1 (stereo unspecified)	n	n	n	n	x	x
CC1CCCN(C(=O)c2cccc(Cl)c2)C1 (stereo unspecified)	n	n	n	n	x	x
C1=CC2CC1CC2CN1CCN(Cc2ccccn2)CC1 (stereo unspecified)	n	n	n	74	n	n
CCCCC[C@H](O)/C=C/[C@H]1C(=O)C[C@H](O)[C@@H]1C/C=C\CCCC(=O)OCC(O)CO (stereo partly specified)	n	x	x	71	n	n
Cc1ccc(C(=O)Oc2coc(CSc3nc(C)cc(C)n3)cc2=O)cc1	n	n	n	55	n	n
COc1cc(OC)cc(C(=O)N2CCN(Cc3cccc(Cl)c3)CC2)c1	n	n	n	52	n	n
COc1ccc(-c2n[nH]c(=S)n2-c2ccccc2OC)cc1	n	n	n	n	x	x
Cc1cc2c(cc1S(=O)(=O)Nc1ccccn1)OCCN2C	n	n	n	n	x	x
CCC(C)c1ccccc1OCCN1CCOCC1 (stereo unspecified)	n	n	n	84	n	n
Cc1cccn2c(=O)c3cc(C(=O)NCc4cccnc4)c(=N)n(Cc4ccco4)c3nc12	n	n	n	n	x	x
CCOc1cc(CN2CCN(Cc3ccccc3Cl)CC2)ccc1OC	n	n	n	66.8	n	n
O=C(NCc1ccccc1)C(=O)NCc1cccnc1	n	n	n	n	x	x
CC(C)N(C(=O)COc1ncnc2scc(-c3ccccc3)c12)C(C)C	n	n	n	n	x	x
SMILES	GPR151 ag	TEAD-YAP inh	FBW7 act	MITF inh	MITF confirm	AS interf ctr	others
CC(C)n1c(-c2ccccc2)nc2c(Nc3ccc(N4CCOCC4)cc3)ncnc21	n	n	n	n	x	x
COc1ccccc1CN1CCN(Cc2ccccc2[N+](=O)[O-])CC1	n	n	n	78.9	n	n
COCCn1ccc2c(OCC(=O)Nc3ccc(C)cc3)cccc2c1=O	n	n	n	n	x	x
O=C(C1CCC(Nc2nccc(-c3ccc4nc(C5CC5)[nH]c(=O)c4c3)n2)CC1)N1CCCC1 (stereo unspecified)	n	n	2.6!	59!	63	n	AS interf DR=n
Cc1csc(CN(C)C(=O)CC2C(=O)NCCN2CCC(C)C)n1 (stereo unspecified)	n	n	n	n	x	x
Clc1cccc(CN2CCN(Cc3cccnc3)CC2)c1	n	n	n	85	n	n
O=[N+]([O-])c1cc2c(cc1CNCCCN1CCOCC1)OCO2	n	n	n	59.1	n	n
S=c1[nH]nc(-c2cccnc2)n1/N=C/C=C/c1ccco1	n	n	n	71	77	n	AS interf DR=n

Screening results from PubChem.
